HSV augment – HSV replication enhancement; HSV replication augmentation in cells, fold increase; maximum fold increase; hit rate 0.005% among 220,000; AID 1956; in the data active = maximum fold increase above about 1.5; inconclusive = no clear call, values can overlap the other calls; tested in PC3 cells
KCC2 mod – KCC2 (human) Cl- transport modulation; Q9H2X9; KCC2 cells, thallium flux FluoZin-2 fluorescence; B-score of Tl+ flux slope (higher = more flux/activation; lower = inhibition) at 10 µM; hit rate 2.2% among 190,000; AID 1456;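 active = thallium flux slope and its plate-corrected score both differing from the plate sample mean at a set confidence after two filtering rounds, in either direction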;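 note: slope of fluorescence scaled to starting intensity during 10 to 20 s after thallium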
Arbovirus anti – antivirals against arbovirus infection; arbovirus infection cell-based antiviral screen; inhibition, % at 10 µM; hit rate 0.37% among 200,000; AID 1251; in the data active = inhibition above about 30%
Measles CPE – protection of cells from measles virus; hit rate 1.5% among 140,000; protection (pct of control), % at 4 µM; Measles virus-infected cells, CPE protection, absorbance; AID 841; in the data active = protection mostly above about 24%, no sharp cut-off; inactive = mostly below about 26%
ROMK primary – human ROMK K+ channel modulation, primary screen | P48048 | Tet-inducible ROMK, thallium flux fluorescence; actives lie on both sides | B-score at 10 µM | hit rate 2% among 130,000 | AID 1918;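 active = signal ratio slope over the read window, or its plate-corrected B-score, at least 3 SD from the plate mean, either direction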;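 note: B-score of the F/F0 ratio slope over 7 to 12 s after thallium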
Target sequence (P48048 whole entry, looked up): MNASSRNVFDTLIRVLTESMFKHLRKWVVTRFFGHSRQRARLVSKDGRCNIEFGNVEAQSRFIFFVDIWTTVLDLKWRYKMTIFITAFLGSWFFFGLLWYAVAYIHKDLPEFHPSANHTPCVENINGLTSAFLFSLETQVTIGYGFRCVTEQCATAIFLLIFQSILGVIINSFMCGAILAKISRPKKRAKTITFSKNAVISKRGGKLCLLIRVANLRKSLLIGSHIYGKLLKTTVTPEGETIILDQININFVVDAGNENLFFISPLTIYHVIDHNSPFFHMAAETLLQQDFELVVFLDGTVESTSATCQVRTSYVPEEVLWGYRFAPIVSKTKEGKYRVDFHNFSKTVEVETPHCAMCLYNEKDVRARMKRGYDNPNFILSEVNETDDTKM
KCC2 sec1 – KCC2 (human) modulation, secondary assay | HEK293-KCC2, thallium flux, FluoZin2 fluorescence; hits give high values | shares compounds with KCC2 mod | normalised thallium flux (F/F0 slope) at 10 µM | hit rate 15% among 3,700 | AID 1713;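 active = thallium flux slope above the same plate's solvent-only control mean plus 3 SD; inconclusive = the two replicate wells disagree; inactive = no significant difference from solvent-only control wells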
KCC2 bumet counter – thallium flux persisting under bumetanide in KCC2 cells, counter-screen secondary assay; HEK293-KCC2 + bumetanide/ouabain, thallium flux FluoZin2; hits give high values; normalized thallium flux at 10 µM; hit rate 49% among 3,700; AID 1714; shares compounds with KCC2 mod;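 active = thallium entry rate above the same plate's blocked-transporter control wells by more than 3 SD; inconclusive = the two repeat wells disagree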;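 note: raw slope of fluorescence over initial fluorescence between 10 and 20 s after thallium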
KCC2 secondary2 – KCC2 (human) modulation, second secondary assay; normalized thallium flux at 10 µM; shares compounds with KCC2 mod; HEK293-KCC2, thallium flux FluoZin2 fluorescence; actives lie on both sides; F/F0 rise rate, 10–20 s post-thallium; AID 1715; hit rate 23% among 3,700;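 active = thallium flux slope more than 3 SD above or below the plate's solvent-only control mean, mostly below; inconclusive = the two repeat wells disagreed; inactive = no significant shift from solvent-only controls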;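 note: raw slope with 0.1% DMSO as baseline and bumetanide as block control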
HEK293 Tl flux – parental HEK flux effect, counter-screen; shares compounds with KCC2 mod; thallium flux rate (normalised fluorescence) at 10 µM; hit rate 46% among 3,700; HEK293 parental cells, thallium flux FluoZin2, ouabain; baseline-ratio fluorescence slope, 10–20 s after thallium;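 active = thallium flux rate significantly above the same plate's solvent-only control wells, beyond their mean plus 3 SD; inconclusive = the two replicate wells gave conflicting results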
KCC2 ouabain – KCC2 (human) modulation, ouabain retest. shares compounds with KCC2 mod. HEK293-KCC2, thallium flux FluoZin2 fluorescence; bidirectional: low = inhibitor, high = activator. raw Tl+ flux slope (below DMSO = inhibition, above = activation) at 10 µM. hit rate 48% among 3,700. AID 1717;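 active = thallium flux slope beyond 3 SD from same-plate DMSO control mean in most replicates, usually higher, sometimes lower; inconclusive = repeat tests gave conflicting results; inactive = no significant difference from controls in most replicates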;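 note: slope of initial-normalized fluorescence between seconds 10 and 20 after thallium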
HEK counter2 – acts in parental HEK cells, second KCC2 counter-screen | hit rate 33% among 3,700 | HEK293 parental, thallium flux FluoZin-2 fluorescence slope | shares compounds with KCC2 mod | AID 1718 | thallium flux slope at 10 µM;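 active = thallium flux slope above the same plate's solvent-control mean plus 3 SD in both duplicate wells; inconclusive = duplicate wells that disagreed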;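 note: run without ouabain in cells lacking the KCC2 cotransporter; slope of fluorescence scaled to its starting value between 10 and 20 s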
ROMK hit retest – retested hit modulating human ROMK potassium channel. shares compounds with ROMK primary. ROMK thallium flux, fluorescence ratio; hits give low values. normalized thallium flux (F/F0 slope) at 10 µM. hit rate 54% among 3,000;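 active = Flux at 10 µM at least 3 SD below or above vehicle control mean in one or both replicates; inconclusive = no clear call, values can overlap the other calls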
* = called active by the depositor. Rows were chosen to be rich in hits. Some 4% of all compounds tested hit in one or more screens of this group.

How did C/C(=N\NC(=O)Cc1csc(N2CCOCC2)n1)c1ccc(Cl)c(Cl)c1 do in these assays?
HSV augment: inactive; KCC2 mod: -2.7; Arbovirus anti: 7; ROMK primary: -1.8

What do the screens show for `COC(=O)c1ccc2nc(Nc3nc4c(F)cc(F)cc4s3)sc2c1`?
HSV augment: inactive; KCC2 mod: 9.2*; Arbovirus anti: -34; Measles CPE: 4; ROMK primary: -0.87; KCC2 sec1: 0.0074; KCC2 bumet counter: 0.019*; KCC2 secondary2: 0.041*; HEK293 Tl flux: 0.016*; KCC2 ouabain: 0.028*; HEK counter2: 0.021*

What do the screens show for `Cc1cc(C)c(S(=O)(=O)Nc2cccc(S(=O)(=O)NC3=NCCC3)c2)c(C)c1`?
HSV augment: inactive; KCC2 mod: 0.66; Arbovirus anti: 10; ROMK primary: 0.58

Results for O=C(NCC(O)CO)c1ccc2[nH]c3ccccc3c2c1 (stereo unspecified) ?
HSV augment: inactive; KCC2 mod: -0.063; Arbovirus anti: -2; Measles CPE: 3; ROMK hit retest: 0.077

Results for O=C(NC(=S)Nc1cccc(F)c1)c1cccc([N+](=O)[O-])c1 ?
HSV augment: inactive; KCC2 mod: 151*; KCC2 sec1: 0.031*; KCC2 bumet counter: 0.15*; KCC2 secondary2: inconclusive; HEK293 Tl flux: 0.071*; KCC2 ouabain: 0.085*; HEK counter2: 0.019*

Results for COc1ccccc1C(=O)N(CCC1CCCN1C)c1nc2ccccc2s1 (stereo unspecified) ?
HSV augment: inactive; KCC2 mod: -0.05; Arbovirus anti: 11; ROMK primary: -0.96

Results for CC(NC(=O)OC(C)(C)C)C(=O)NC(CCC(=O)OCc1ccccc1)C(N)=O (stereo unspecified) ?
HSV augment: inactive; KCC2 mod: 0.51; Arbovirus anti: -1; ROMK primary: 0.26

What do the screens show for `Cc1nc(C)c2c(=O)cc(-c3ccccc3)[nH]c2n1`?
HSV augment: inactive; KCC2 mod: -0.37; Arbovirus anti: -24; Measles CPE: -1; ROMK primary: 1.2*; ROMK hit retest: 0.091

What do the screens show for `N#C/C(=C\c1ccccn1)c1nc2ccccc2s1`?
HSV augment: inconclusive; KCC2 mod: 0.33; Arbovirus anti: -6; ROMK primary: -5.7*; ROMK hit retest: 0.032*

What do the screens show for `O=C1/C(=C\Nc2ccc(OC(F)(F)F)cc2)CCN1c1ncccn1`?
HSV augment: inactive; Arbovirus anti: -5; Measles CPE: 8; ROMK primary: 2.9*; ROMK hit retest: 0.083

How did CC(C)(C)c1nnc(NC(=O)c2cccnc2)s1 do in these assays?
HSV augment: inactive; KCC2 mod: -0.14; Arbovirus anti: 1; ROMK primary: -1.2

What do the screens show for `C/C(CC(=O)NCc1ccco1)=N\NC(=O)COc1ccc(Cl)cc1Cl`?
HSV augment: inactive; KCC2 mod: -1.2; Arbovirus anti: -20; ROMK primary: 3.6*; ROMK hit retest: 0.092

What do the screens show for `O=C(CSc1ncnc2nc[nH]c12)Nc1nnc(SCc2ccc(Cl)c(Cl)c2)s1`?
HSV augment: inactive; KCC2 mod: 1.4; Arbovirus anti: -4; ROMK primary: 0.29

Results for O=C1N=c2ccc(Br)cc2=C1c1sc(=S)n(NS(=O)(=O)c2ccccc2)c1O ?
HSV augment: inactive; KCC2 mod: -0.83; Arbovirus anti: 10; ROMK primary: 0.29

What do the screens show for `Cc1ccc(-c2c[n+](CC(=O)Nc3nc(-c4ccccc4)cs3)c3n2CCC3)cc1`?
HSV augment: inactive; KCC2 mod: -2.4; ROMK primary: -4.6*; ROMK hit retest: 0.06*

How did Cc1ccc(C(=O)COc2nc(C)nc3ccccc23)cc1 do in these assays?
HSV augment: inactive; KCC2 mod: -0.67; Arbovirus anti: 15; ROMK primary: 0.77

Results for O=C(O)c1ccc(N2C(=O)c3cccc4c(C(=O)O)ccc(c34)C2=O)cc1 ?
HSV augment: inactive; KCC2 mod: 0.27; Arbovirus anti: 21; ROMK primary: -0.97

How did COCCCN(CC(=O)Nc1ccc(N2CCOCC2)cc1)S(=O)(=O)c1ccc(Cl)cc1 do in these assays?
HSV augment: inactive; KCC2 mod: 0.89; Arbovirus anti: 11; ROMK primary: 1.7

What do the screens show for `Cc1oc(-c2ccccc2F)nc1CN1CCC(C(=O)NCCC2=CCCCC2)CC1`?
HSV augment: inactive; KCC2 mod: -0.92; Arbovirus anti: -7; Measles CPE: 24*; ROMK primary: -5.4*; ROMK hit retest: 0.056*

Results for O=c1c(F)cn(C2CCCO2)c(=O)n1Cc1ccc(Cl)cc1 (stereo unspecified) ?
HSV augment: inactive; KCC2 mod: 0.31; Arbovirus anti: -5; ROMK primary: 0.041

Results for Cc1snnc1C(=O)NC(=S)Nc1ccccc1 ?
HSV augment: inactive; KCC2 mod: 52*; KCC2 sec1: 0.026*; KCC2 bumet counter: 0.089*; KCC2 secondary2: inconclusive; HEK293 Tl flux: 0.047*; KCC2 ouabain: 0.064*; HEK counter2: 0.014*

Results for CC(C)C(c1nnnn1Cc1cccs1)N1CCN(C(=O)c2ccco2)CC1 (stereo unspecified) ?
HSV augment: inactive; KCC2 mod: 0.58; Arbovirus anti: -4; ROMK primary: 0.38

Results for CCCCCCCn1c(NC(=O)CC)nc2ccccc21 ?
HSV augment: inactive; KCC2 mod: 6.5*; KCC2 sec1: inconclusive; KCC2 bumet counter: 0.027*; KCC2 secondary2: 0.031; HEK293 Tl flux: 0.011*; KCC2 ouabain: 0.025; HEK counter2: 0.011*

Results for O=C(N/N=C/c1ccc(Cl)cc1)C(=O)N1CCCCCC1 ?
HSV augment: inactive; KCC2 mod: 0.1; Arbovirus anti: 2; ROMK primary: 0.025

High-throughput results as filed in PubChem.
